According to the supplement of paper PMC9262897, “Low-cost anti-mycobacterial drug discovery using engineered E. coli” (Nature Communications, 2022):
Counter-ions that a name gives are not always drawn. ± gives the standard deviation of the averaged measurements.

Columns and labels:
Test in all cases: growth (OD600 after 10 h); higher = more growth (less inhibition)
[1] = test system: E. coli TESEC Alr+ wild-type control; conditions: compound 0.1 mM; raw OD600 reference: median of DMSO wells 0.241, cell-free background 0.041
Protocol: (§1)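 TESEC Mtb Alr E. coli, or the Alr+ wild-type control, in 384-well plates with Prestwick library compounds at 0.1 mM and 1% DMSO, across arabinose induction levels of 1E3 to 1E7 nM. Growth is read as OD600 after 10 h at 37 °C in triplicate biological replicates.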

E. coli TESEC Mtb Alr [2] = conditions: compound 0.1 mM
Protocol: as §1

E. coli TESEC Mtb Asd = conditions: compound 0.1 mM
Protocol: (§2)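 TESEC E. coli strains in which the native enzyme is deleted and replaced by arabinose-inducible Mtb Asd, DapB, CysH or TrpD, each grown in its selective medium. Strains were screened against the Prestwick library at 0.1 mM and 1% DMSO in 384-well format at low and high arabinose induction. Growth is read as OD600 after 10 h in triplicate.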

E. coli TESEC Mtb DapB = conditions: compound 0.1 mM
Protocol: as §2

E. coli TESEC Mtb Alr [3] = conditions: compound 0.1 mM; remark: listed apart in the source
Protocol: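 TESEC Mtb Alr E. coli (ΔaraC ΔtolC ΔentC Δalr ΔdadX, arabinose-inducible Mtb Alr) or the Alr+ wild-type control strain, grown in defined M9-fructose medium without D-alanine in 96-well plates with Prestwick library compounds at 0.1 mM and 1% DMSO. Low Alr induction is 0.1 µM arabinose and high induction is 10 mM arabinose.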

[4] = arabinose 1000 nM, raw OD600 reference: median of DMSO wells 0.294, cell-free background 0.041
[5] = arabinose 10000 nM, raw OD600 reference: median of DMSO wells 0.264, cell-free background 0.041
[6] = arabinose 100000 nM, raw OD600 reference: median of DMSO wells 0.201, cell-free background 0.041
[7] = arabinose 1000000 nM, raw OD600 reference: median of DMSO wells 0.193, cell-free background 0.041
[8] = arabinose 10000000 nM, raw OD600 reference: median of DMSO wells 0.146, cell-free background 0.041
[9] = arabinose induction (level): High, raw OD600 reference: median of DMSO wells 0.331, cell-free background 0.041
[10] = arabinose induction (level): Low, raw OD600 reference: median of DMSO wells 0.417, cell-free background 0.041
[11] = arabinose induction (level): High, raw OD600 reference: median of DMSO wells […], cell-free background 0.041
[12] = arabinose induction (level): Low, raw OD600 reference: median of DMSO wells 0.227, cell-free background 0.041
[13] = arabinose 100 nM, raw OD600 reference: median of DMSO wells 0.413, cell-free background 0.052
[14] = arabinose 10000000 nM, raw OD600 reference: median of DMSO wells […], cell-free background 0.052

SMILES	growth [1]	growth (E. coli TESEC Mtb Alr [2]; [4])	growth (E. coli TESEC Mtb Alr [2]; [5])	growth (E. coli TESEC Mtb Alr [2]; [6])	growth (E. coli TESEC Mtb Alr [2]; [7])	growth (E. coli TESEC Mtb Alr [2]; [8])	growth (E. coli TESEC Mtb Asd; [9])	growth (E. coli TESEC Mtb Asd; [10])	growth (E. coli TESEC Mtb DapB; [11])	growth (E. coli TESEC Mtb DapB; [12])	growth (E. coli TESEC Mtb Alr [3]; [13])	growth (E. coli TESEC Mtb Alr [3]; [14])
COc1ccccc1N1CCN(CCCNc2cc(=O)n(C)c(=O)n2C)CC1 [Urapidil hydrochloride]	0.224 ± 0.0078	0.274 ± 0.021	0.259 ± 0.0036	0.173 ± 0.017	0.17 ± 0.004	0.137 ± 0.0051	0.28 ± 0.038	0.455 ± 0.065	0.183 ± 0.017	0.201 ± 0.015	0.409 ± 0.017	0.326 ± 0.011
Cc1ccc(C(=O)c2cc(O)c(O)c([N+](=O)[O-])c2)cc1 [Tolcapone]	0.04277 ± 0.00032	0.0471 ± 0.0057	0.04323 ± 0.00038	0.0445 ± 0.00061	0.04313 ± 0.00042	0.0485 ± 0.00089	0.0527 ± 0.0018	0.0521 ± 0.0091	0.0526	0.0557 ± 0.0019	0.0574 ± 0.0008	0.0554 ± 0.00035
CCCCC(=O)O[C@H]1CC[C@H]2[C@@H]3CCc4cc(O)ccc4[C@H]3CC[C@]12C [Estradiol Valerate]	0.252 ± 0.004	0.307 ± 0.0067	0.285 ± 0.0065	0.215 ± 0.016	0.221 ± 0.021	0.13 ± 0.0034	0.404 ± 0.031	0.396 ± 0.048	0.193 ± 0.0052	0.207 ± 0.0061	0.436 ± 0.018	0.38 ± 0.0047
C#Cc1cccc(Nc2ncnc3cc(OCCOC)c(OCCOC)cc23)c1 [Erlotinib]	0.193 ± 0.0065	0.256 ± 0.01	0.236 ± 0.0081	0.202 ± 0.0068	0.146 ± 0.0076	0.185 ± 0.01	0.349 ± 0.093	0.303 ± 0.066	0.161 ± 0.0058	0.201 ± 0.0093	0.411 ± 0.005	0.35 ± 0.012
CC1(C)O[C@@H]2C[C@H]3[C@@H]4C[C@H](F)C5=CC(=O)CC[C@]5(C)[C@H]4[C@@H](O)C[C@]3(C)[C@]2(C(=O)CO)O1 [Flurandrenolide]	0.223 ± 0.0092	0.289 ± 0.015	0.2518 ± 0.0025	0.174 ± 0.022	0.161 ± 0.01	0.131 ± 0.0031	0.282 ± 0.038	0.448 ± 0.035	0.216 ± 0.0087	0.239 ± 0.0036	0.406 ± 0.01	0.338 ± 0.011
C[C@@H]1CCC[C@H](C)N1NC(=O)c1ccc(Cl)c(S(N)(=O)=O)c1 [Clopamide]	0.235 ± 0.0084	0.294 ± 0.02	0.251 ± 0.0061	0.217 ± 0.022	0.173 ± 0.0061	0.135 ± 0.002	0.283 ± 0.036	0.354 ± 0.031	0.199 ± 0.01	0.225 ± 0.0079	0.419 ± 0.011	0.345 ± 0.015
CCC[C@H](N[C@@H](C)C(=O)N1[C@H](C(=O)O)C[C@@H]2CCCC[C@@H]21)C(=O)OCC [Perindopril]	0.252 ± 0.01	0.309 ± 0.0092	0.286 ± 0.0037	0.208 ± 0.016	0.198 ± 0.024	0.149 ± 0.0041	0.225 ± 0.016	0.392 ± 0.033	0.198 ± 0.01	0.239 ± 0.041	0.431 ± 0.0091	0.325 ± 0.0072
CN(C)CCCN1c2ccccc2Sc2ccc(C(F)(F)F)cc21 [Triflupromazine hydrochloride]	0.0405 ± 0.00036	0.03957 ± 0.00015	0.0392 ± 0.00026	0.0407 ± 0.00062	0.0391	0.042 ± 0.00055	0.0504 ± 0.0028	0.0491 ± 0.0012	0.0483 ± 0.00081	0.211 ± 0.15	0.298 ± 0.21	0.0543 ± 0.0015
CCc1nc(N)nc(N)c1-c1ccc(Cl)cc1 [Pyrimethamine]	0.1323 ± 0.0013	0.123 ± 0.0079	0.0978 ± 0.0026	0.123 ± 0.0035	0.0795 ± 0.0019	0.139 ± 0.002	0.17 ± 0.024	0.179 ± 0.015	0.173 ± 0.016	0.191 ± 0.044	0.401 ± 0.026	0.261 ± 0.018
CC(=O)[C@@]12O[C@](C)(c3ccccc3)O[C@@H]1C[C@H]1[C@@H]3CCC4=CC(=O)CC[C@]4(C)[C@H]3CC[C@@]12C [Algestone acetophenide]	0.232 ± 0.0045	0.323 ± 0.053	0.265 ± 0.029	0.173 ± 0.031	0.115 ± 0.0061	0.211 ± 0.0087	0.231 ± 0.0044	0.278 ± 0.038	0.15 ± 0.015	0.171 ± 0.0092	0.413 ± 0.011	0.117 ± 0.013
CC1(C)O[C@@H]2[C@@H](CO[C@@]3(COS(N)(=O)=O)OC(C)(C)O[C@@H]23)O1 [Topiramate]	0.234 ± 0.0043	0.291 ± 0.0074	0.2714 ± 0.0027	0.18 ± 0.018	0.204 ± 0.0062	0.136 ± 0.0016	0.243 ± 0.055	0.295 ± 0.057	0.19 ± 0.01	0.203 ± 0.022	0.4226 ± 0.0021	0.302 ± 0.0096
CCCCOc1ccc(CC(=O)NO)cc1 [Bufexamac]	0.204 ± 0.0088	0.247 ± 0.014	0.243 ± 0.0037	0.202 ± 0.025	0.118 ± 0.0015	0.0983 ± 0.0016	0.33 ± 0.0049	0.418 ± 0.034	0.18 ± 0.013	0.222 ± 0.088	0.4 ± 0.018	0.284 ± 0.0052
CNC(C)CCC=C(C)C (centres undefined) [Isometheptene mucate]	0.259 ± 0.012	0.314 ± 0.0099	0.266 ± 0.011	0.21 ± 0.025	0.177 ± 0.0051	0.1478 ± 0.0012	0.228 ± 0.035	0.397 ± 0.096	0.22 ± 0.0027	0.246 ± 0.018	0.405 ± 0.017	0.314 ± 0.02
CCn1cc(C(=O)O)c(=O)c2cc(F)c(N3CCNC(C)C3)c(F)c21 (centres undefined) [Lomefloxacin hydrochloride]	0.04153 ± 0.0004	0.0411 ± 0.00064	0.03993 ± 0.00021	0.0417 ± 0.00042	0.03983 ± 0.00025	0.04157 ± 0.00015	0.04757 ± 0.00021	0.0494 ± 0.0013	0.0491 ± 0.0012	0.0483 ± 0.0006	0.0534 ± 0.0016	0.0512 ± 0.0011
Nc1ccc(C(=O)NCC(=O)O)cc1 [Aminohippuric acid]	0.246 ± 0.011	0.297 ± 0.018	0.2604 ± 0.0024	0.186 ± 0.022	0.189 ± 0.006	0.138 ± 0.0027	0.372 ± 0.047	0.464 ± 0.01	0.208 ± 0.0093	0.234 ± 0.0072	0.408 ± 0.015	0.3487 ± 0.0013
Cc1cccc(C)c1OCC(C)N (centres undefined) [Mexiletine hydrochloride]	0.225 ± 0.0049	0.276 ± 0.0054	0.262 ± 0.0058	0.223 ± 0.038	0.171 ± 0.0031	0.143 ± 0.0056	0.348 ± 0.076	0.397 ± 0.033	0.2 ± 0.013	0.288 ± 0.071	0.4 ± 0.015	0.352 ± 0.015
N=C(N)NC(=N)NCCc1ccccc1 [Phenformin hydrochloride]	0.2497 ± 0.002	0.279 ± 0.014	0.274 ± 0.0079	0.2 ± 0.02	0.186 ± 0.0089	0.137 ± 0.0039	0.378 ± 0.07	0.405 ± 0.067	0.203 ± 0.0056	0.211 ± 0.012	0.416 ± 0.0069	0.3729 ± 0.003
